An excerpt weighted towards active compounds, which were near 18% of everything screened.
TGFb SMAD3 inh: blocks TGF-b signaling. AID 588855. HepG2 CAGA-GFP TGF-b/SMAD3 reporter, GFP fluorescence, 18 h; TGF-beta stimulated, 500 pg/mL final. 410,000 compounds, 1.2% hits. Potency, µM (doses to about 46.1 µM), for the others: at the highest dose activity, negative = inhibition, most hits filed as inhibitors; also: potency is read from the fitted curve at half-maximal effect; % is scaled to controls: 0 for no effect and ±100 for the full control effect; nearly all actives have a fitted effect of over 65% in size
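First, reporter cells (HEPG2 CAGA-GFP) rested 2 h at 37 degrees C. Next, compounds were pinned in and TGF-beta added to 500 pg/mL final. After 18 h, GFP was imaged per cell and summed per well.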
IL-1B inflam inh: inhibitors of inflammasome signaling (IL-1 beta secretion). activity change, % at 57.5 µM. 360,000 compounds, 4.7% hits. THP-1 LPS/ATP IL-1B secretion, AlphaLISA, 16 h; stronger effect = lower value; in the data active = activity change below about -50%; inconclusive = mostly about -30% to -49%; also: % is scaled to controls: 0 for no effect and ±100 for the full control effect
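THP-1 cells pretreated 1 hr with compounds (up to 57.5 uM final), then stimulated with LPS (250 ng/mL final) plus ATP (1.25 mM final); secreted IL-1B measured by AlphaLISA after 16 hr, decreased signal indicating inhibition.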
HepG2 tox: HepG2 cytotoxicity, counter-screen for TGF-b inhibitors. HepG2 CAGA-GFP viability, ATP luminescence, 18 h. Potency, µM (series often up to 46.1 µM), without a hit: top-dose activity change, negative = cytotoxicity, usual class: cytotoxic. AID 588856. 410,000 compounds, 0.76% hits; also: potency is read from the fitted curve at half-maximal effect
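HepG2 CAGA-GFP cells (1000/well, DMEM with 1% FBS) received compound, then TGF-beta at 500 pg/mL final, and were incubated 18 hours at 37 degrees C. Viability was read by CellTiter-Glo luminescence. Media-only wells were set as complete cell-killing and DMSO as no toxicity.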
TDP1 inh: TDP1 (human) enzyme inhibition | Q9NUW8 | recombinant TDP1, AlphaScreen DNA substrate cleavage | Potency, µM (doses to about 130 µM), inactives show at the top dose activity change, negative = inhibition, hits mostly inhibitors | 350,000 compounds, 0.28% hits | AID 485290; also: potency is read from the fitted curve at half-maximal effect; % is scaled to controls: 0 for no effect and ±100 for the full control effect; nearly all actives have a fitted effect of over 40% in size
Target sequence (Q9NUW8 whole entry, looked up): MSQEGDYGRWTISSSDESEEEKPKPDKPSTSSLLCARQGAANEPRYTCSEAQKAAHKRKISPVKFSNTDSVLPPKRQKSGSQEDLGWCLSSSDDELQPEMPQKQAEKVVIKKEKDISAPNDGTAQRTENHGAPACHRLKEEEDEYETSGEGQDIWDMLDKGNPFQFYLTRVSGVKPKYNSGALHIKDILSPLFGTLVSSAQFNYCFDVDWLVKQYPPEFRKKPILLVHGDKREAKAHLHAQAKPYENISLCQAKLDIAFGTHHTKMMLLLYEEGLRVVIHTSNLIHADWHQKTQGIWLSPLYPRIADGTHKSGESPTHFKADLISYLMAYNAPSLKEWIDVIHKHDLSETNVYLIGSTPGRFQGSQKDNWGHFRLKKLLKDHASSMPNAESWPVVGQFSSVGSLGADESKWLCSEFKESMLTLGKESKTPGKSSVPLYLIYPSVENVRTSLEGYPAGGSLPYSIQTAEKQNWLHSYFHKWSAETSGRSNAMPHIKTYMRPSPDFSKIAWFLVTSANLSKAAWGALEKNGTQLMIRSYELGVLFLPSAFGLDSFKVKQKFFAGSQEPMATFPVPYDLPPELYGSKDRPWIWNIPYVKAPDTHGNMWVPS
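AlphaScreen read-out: signal falls as enzyme removes the 3' tyrosine-FITC from a 5'-biotinylated DNA oligo (15 nM, 5 min, RT). Enzyme was E. coli-made recombinant Tdp1 at 1 nM, exposed to compound for 15 min beforehand; beads 10 ug/ml, 10 min.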
DT40 TDP1 no CPT: qHTS for Inhibitors of human tyrosyl-DNA phosphodiesterase 1 (TDP1): qHTS in cells in absence of CPT; Potency, µM (highest dose often 46.2 µM), inactives show at the top dose activity change, negative = growth inhibition, most hits filed as inhibitors; 420,000 compounds, 15% hits; DT40 Tdp1-/- hTDP1 cells, no CPT, ATP luminescence, 48 h; also: potency is read from the fitted curve at half-maximal effect; % is scaled to controls: 0 for no effect and ±100 for the full control effect; nearly all actives have a fitted effect of over 55% in size
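DT40 Tdp1-/-;hTDP1 cells, no CPT (DMSO vehicle only), 400 cells/well; compounds pin-transferred; ≥48 hr, 37 °C; CellTiter-Glo 30 min RT dark, luminescence read.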
TDP1 cell CPT: growth inhibition of DT40 Tdp1-/-;hTDP1 cells with camptothecin (screen for TDP1 inhibitors) | chicken DT40 Tdp1-/-;hTDP1 cells + 20 nM CPT, ATP luminescence, 48 h | Potency, µM (top dose mostly 46.2 µM), for the others: at the top dose activity change, negative = growth inhibition, most hits filed as inhibitors | 420,000 compounds, 12% hits | AID 686979; also: potency is read from the fitted curve at half-maximal effect; % is scaled to controls: 0 for no effect and ±100 for the full control effect; nearly all actives have a fitted effect of over 55% in size
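Chicken DT40 Tdp1-/- cells complemented with human TDP1, 400 cells/well, exposed to compounds plus 20 nM camptothecin for at least 48 h at 37 C; viability read as ATP content by CellTiter-Glo luminescence.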
The depositor's hits bear a star; ? = inconclusive; . = not tested or not shown; [ ] = dose if it differs, or a comment. Unless noted, calls follow the shape of the dose curve; as a rule, active = well fitted curve in the direction sought with a large enough effect; inconclusive = small, poorly fitted or top-dose-only effect, or another doubt; inactive = no such curve, though single readings can be large; an effect the other way counts as inactive or inconclusive.

SMILES	TGFb SMAD3 inh	IL-1B inflam inh	HepG2 tox	TDP1 inh	DT40 TDP1 no CPT	TDP1 cell CPT
NCC(=O)c1ccc(Br)cc1	?	.	-30.3%	.	4.6%	12.8%
CNC(=O)C[C@H]1CC[C@@H]2NC[C@H](O)COC[C@H]2O1	.	19.4	.	.	10.1%	5.7%
CSCCC(c1nnnn1C(C)(C)C)N1CCC2(CC1)C(=O)NCN2c1ccccc1 (stereo unspecified)	-28.1%	-9.6	3.5%	.	?	?
CSSC	.	.	.	12.1%	.	.
C[C@]12CCC3C(CC[C@H]4C[C@H](O)CC[C@]34C)C1C[C@@H](O)[C@H]2O (stereo partly specified)	-5.7%	3.4	14.1µM*	.	?	?
CCCC1=Nc2cc(C(=O)NCCc3ccc(OC)cc3OC)ccc2Sc2ccccc21	?	.	-6.4%	2.5%	?	18.4µM*
Cc1ccc(C)c(NC(=O)Cn2nc(C)c3nn(-c4ccc(Cl)cc4)c(C)c3c2=O)c1	-18.8%	.	-0.3%	2.7%	18.4µM*	23.1µM*
COc1ccc(Nc2nc(NC(C)C)nc3ccsc23)cc1OC	17.5%	-89.1*	-23.8%	.	18.4µM*	18.4µM*
CO/C1=C\C(C)=C\[C@@H](C)[C@@H](O)[C@@H](C)C/C(C)=C/C=C/[C@H](OC)[C@@H]([C@@H](C)[C@@H](O)[C@H](C)[C@@]2(O)C[C@@H](O)[C@H](C)C(C(C)C)O2)OC1=O (stereo partly specified)	.	.	.	16.1%	.	.
COc1ccc(-n2nnnc2C(c2ccnc3ccccc23)N2CCC(n3c(=O)[nH]c4ccccc43)CC2)cc1 (stereo unspecified)	-35.1%	-28.8	0.0%	.	?	?
O=C(Nc1ccc(Br)cc1)c1cc(Br)cc(Br)c1O	.	.	.	5.1%	-2.0%	-24.6%
C[n+]1c(-c2ccccc2)cc(-c2ccc(Cl)cc2)cc1-c1ccccc1	-1.0%	-82.8*	-15.6%	0.0%	2.06µM*	3.66µM*
C[C@]12CCC3C(CC[C@H]4C[C@H](OC(=O)c5cccnc5)CC[C@]34C)C1CCC2=O (stereo partly specified)	-27.3%	20.6	-3.7%	6.7%	23.1µM*	?
COc1ccc(OC)c(CCNCc2c(C(=O)O)c(C)n(Cc3ccc(F)cc3Cl)c2C)c1	-10.7%	.	-12.7%	10.1%	?	?
N#Cc1cc2c(nc1SCC(=O)Nc1ccc(OC(F)(F)F)cc1)C1CCN2CC1	-3.5%	.	-23.2%	2.3%	18.4µM*	?
COc1ccc2c(c1OC)C(=O)O[C@@H]2C1c2cc3c(cc2CCN1C)OCO3 (stereo partly specified)	.	.	.	3.6%	-12.5%	3.9%
CN(Cc1cccc(-c2ccncc2)c1)C(=O)Oc1ccc([N+](=O)[O-])cc1	.	-26.1	.	.	16.4µM*	20.6µM*
CC(C)C[C@@H](CN(N=O)[C@@H](Cc1ccccc1)CN(C)N=O)N(CCc1ccccc1)N=O	?	2.2	-1.1%	1.3%	?	?
C/C=C(\C)C(=O)N[C@@H](c1ccccc1)[C@@H](O)C(=O)O[C@H]1C[C@@]2(O)[C@@H](OC(=O)c3ccccc3)C3[C@](C)(C(=O)[C@H](OC(C)=O)C(=C1C)C2(C)C)[C@H](O)C[C@H]1OC[C@@]31OC(C)=O (stereo partly specified)	?	41.3	-2.3%	.	0.164µM*	0.13µM*
O=C(Cn1cc(C(=O)c2ccccc2)c2ccccc21)Nc1ccc(Br)cc1	?	.	-20.8%	0.0%	23.1µM*	?
CCSc1nc2n(n1)C(c1ccc(Cl)cc1Cl)C(C(=O)Nc1ccccc1C)=C(C)N2 (stereo unspecified)	-21.8%	.	4.0%	0.5%	13µM*	18.4µM*
COC(=O)C1=C(C)NC(C)=C(C(=O)O[C@H]2CCN(Cc3ccccc3)C2)[C@H]1c1cccc([N+](=O)[O-])c1	.	.	.	.	23.7µM*	?
COC12CCC3(CC1C(C)(O)C(C)(C)C)[C@H]1Cc4ccc(O)c5c4[C@@]3(CCN1CC1CC1)C2O5 (stereo partly specified)	?	?	-41.9%	3.1%	?	?
Cc1ccc(C(=O)NC(=S)NNS(=O)(=O)c2ccc(C)cc2)cc1	-1.3%	16.2	17.4%	10.5%	5.1%	-20.4%
CCc1ccc(-n2nc(C)c3c(C(=O)NCCc4ccc(OC)c(OC)c4)cc(C)nc32)cc1	-7.8%	.	-18.1%	3.2%	18.4µM*	18.4µM*
SMILES	TGFb SMAD3 inh	IL-1B inflam inh	HepG2 tox	TDP1 inh	DT40 TDP1 no CPT	TDP1 cell CPT
CCc1cc2c(cc1-c1csc(C/C(N)=N/O)n1)C(C)(C)CCC2(C)C	?	-18.6	-98.1%	.	18.4µM*	?
COc1c(Cl)cc(Cl)cc1C(=O)Nc1cccc(-c2nc3ccccc3o2)c1C	8.8%	.	4.9%	-8.4%	?	?
O=C(c1ccc2c(c1)N(Cc1ccc(F)cc1)CCS2)N1CCC2(CC1)OCCO2	?	-65.0*	-9.7%	5.3%	?	?
COC(=O)C1=C(c2ccc(OC(F)(F)F)cc2)C[C@@H]2CC[C@H]1N2C(=O)NC1CC1	-18.7%	21.8	-13.6%	-0.3%	14.6µM*	20.6µM*
CCOc1ccccc1CN1C2CCC1CC(c1ccc(C)cc1)C2 (stereo unspecified)	?	-12.2	-21.2%	.	18.4µM*	23.1µM*
CCC1(CC)C(=O)NC(=O)NC1=O	.	.	.	3.1%	18.9%	2.3%
Cc1ccc(-c2[nH]nc3c2C(c2ccccc2OC(=O)N2CCOCC2)C(C#N)=C(N)O3)cc1 (stereo unspecified)	?	-13.5	5.7%	2.9%	2.0%	-0.6%
COC(=O)C1=C(c2ccc(-c3ccccc3)c(F)c2)C[C@@H]2CC[C@H]1N2C(=O)NCCO	-11.7%	-6.2	-25.6%	1.3%	20.6µM*	?
COc1cc(C2c3cc4c(cc3CC3COC(=O)C32)OCO4)cc(OC)c1O (stereo unspecified)	?	26.0	-59.1%	.	0.291µM*	0.0517µM*
c1cncc([C@H]2CCCCN2)c1	.	.	.	13.6%[56.1 µM]	-14.0%	2.1%
CCOc1ccc(NC(=O)CN(c2ccc(Cl)cc2C)S(=O)(=O)c2ccccc2)cc1	?	.	-26.1%	3.2%	10.3µM*	8.2µM*

Screening data: PubChem, National Center for Advancing Translational Sciences (NCATS)
